# Laboratory results as given in PubChem BioAssay (NCI).
# The panel holds about 83,000 compounds, 20% with a hit somewhere; the sample as a whole holds those more often.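 A percent growth of 40 corresponds to 60% growth inhibition; 0 means no net growth; -100 means all cells died. Active threshold: below 10.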 Calls of active or inactive are those of the source.
# System: RPMI-8226 leukemia
# Experiment: NCI-60 one-dose screen, 48 h (100 = growth as untreated, 0 = no growth, -100 = all killed)
# Conditions: 10 µM unless noted
row,Compound,growth
1,NS(=O)(=O)c1ccc(Nc2nc(N/N=C/c3ccc(F)cc3)nc(Nc3ccccc3)n2)cc1,50.6% (inactive)
2,COc1ccc(-c2cc(-c3ccc(Cl)cc3)nc3nc(N)nn23)cc1,108% (inactive)
3,COc1ccc(Cn2cc3c(c2-c2cc(OC)c(OC)c(OC)c2)CCCc2cnoc2-3)cc1,23.4% (inactive)
4,CN(c1ccc(F)cc1)S(=O)(=O)c1ccc(-c2cnc(C3CC3)o2)cc1,14.1% (inactive)
5,COC[C@]12CC[C@@H](C)[C@H](C)[C@H]1C1=CC[C@@H]3[C@@]4(C)CCCNC(C)(C)[C@@H]4CC[C@@]3(C)[C@]1(C)CC2,2.86% (active)
6,C=C(C)[C@@H]1CC[C@]2(C(=O)ON)CC[C@]3(C)[C@H](CC[C@@H]4[C@@]5(C)C/C(=C/c6ccc(Br)cc6)C(=O)C(C)(C)[C@@H]5CC[C@]43C)[C@@H]12,62.2% (inactive)
7,CN(c1ccc(Br)cc1)S(=O)(=O)c1ccc(-c2cnc(C3CC3)o2)cc1,15.9% (inactive)
8,CCCCCCNC(=O)Oc1ccc(/C(=C(\C)c2ccc(Cl)cc2)c2ccc(OCCN(C)C)cc2)cc1,-11.6% (active)
9,C=C(C)[C@@H]1CC[C@]2(COS(C)(=O)=O)CC[C@]3(C)[C@H](CC[C@@H]4[C@@]5(C)CCCNC(C)(C)[C@@H]5CC[C@]43C)[C@@H]12,44.9% (inactive)
10,O=C(NNc1nc2cc(F)ccc2n2cncc12)c1cnccn1,25.4% (inactive)
11,CN1CCN(c2ccc3c(C(N)=O)c(NC(=O)c4ccc(C(C)(C)C)cc4)sc3c2)CC1,20.1% (inactive)
12,NC(=O)C(=Cc1ccc(Cl)cc1)C(N)=O,41.9% (inactive)
13,CCN1C(=O)N(CC)C2SC(N/N=C/C=C/c3ccccc3OC)=NC21 (stereo not drawn),14.3% (inactive)
14,CC(=O)C1=NN(c2ccc(Cl)cc2)C(=O)CN1C,115% (inactive)
15,CCOC(=O)c1c(NCC(=O)Nc2ccc(Br)cc2)sc2c1CCCC2,27% (inactive)
16,CN1CCN(c2ccc3c(c2)nc(NNC(=O)c2ccncn2)c2cccn23)CC1,24.5% (inactive)
17,CCOc1c(C#N)c(Nc2ccc(S(N)(=O)=O)cc2)c(C#N)c2nnc(C)n12,107% (inactive)
18,O=c1[nH]c(CNc2ccc(NCc3c(-c4ccccc4)no[n+]3[O-])cc2)nc2c1cnn2-c1ccccc1,61.9% (inactive)
19,C#CCOc1ccc(C(Nc2ccc(Cl)cc2)c2nnnn2C2CCCCC2)cc1 (stereo not drawn),76.9% (inactive)

row,Compound,growth
1,COc1cc(/C=N/Nc2ccnc3cc(Cl)ccc23)cc(OC)c1O,-9.43% (active)
2,COc1cc(C(=O)C[n+]2ccc3ccccc3c2)cc(OC)c1OC,111% (inactive)
3,Cc1ccc(NC(=O)c2ccc(CN3CCN(C)CC3)c(I)c2)cc1Oc1ccc(-c2[nH]nc3ncnc(N)c23)cc1,-3.29% (active)
4,COc1ccc(Cn2cc3c(c2-c2ccccc2)CCCc2cnoc2-3)cc1,59.8% (inactive)
5,N#Cc1c(NC(=O)c2ccc(F)c(Cl)c2)sc2c1CCC(=O)C2,0.133% (active)
6,c1ccc(-c2c(-c3ccccc3)[n+](Cc3ccc4ccccc4c3)c(-c3ccccc3)n2Cc2ccc3ccccc3c2)cc1,-30.5% (active)
7,CCOC(=O)C1=C(C)N=C2Sc3ccccc3N2C1c1ccccc1 (stereo not drawn),73.4% (inactive)
8,CCn1c2ccc(/C=N/NS(=O)(=O)CCN(C)C)cc2c2cc(/C=N/NS(=O)(=O)CCN(C)C)ccc21,99.8% (inactive)
9,Cn1cc2c(c1)-c1c(sc3nc(-c4ccc(NC(=O)Nc5cc(C(C)(C)C)on5)cc4)cn13)CC2,-7.75% (active)
10,CCOC(=O)c1c(NC(=O)c2ccc(C(C)(C)C)cc2)sc2cc(OCCN3CCCCC3)ccc12,14.6% (inactive)
11,COc1ccccc1/C=C/C=N/NC1=NC2C(S1)N(C)C(=O)N2c1ccccc1 (stereo not drawn),18.9% (inactive)
12,CC1(C)CC[C@]2(C(=O)O)CC[C@]3(C)C(=CCC4[C@@]5(C)C[C@@H](O)[C@@H]6OC(c7cccc([N+](=O)[O-])c7)OC[C@@]6(C)C5CC[C@]43C)C2C1 (stereo partly drawn),56% (inactive)
13,CN(C)c1ncc(/C=C2\SC(=S)N(Cc3ccccc3Cl)C2=O)s1,86.3% (inactive)
14,O=C(/C=C1\C=CN(CCCCO)c2ccccc21)n1ccc2ccccc21,109% (inactive)
15,C#C[C@]1(O)CC[C@H]2[C@@H]3CC=C4c5sc(Nc6nc(C)cc(OC)n6)nc5CC[C@]4(C)[C@H]3CC[C@@]21C,-0.189% (active)
16,Oc1ccccc1/C=N/Nc1nc(N/N=C/c2ccccc2O)nc(N2CCOCC2)n1,53.6% (inactive)
17,IP(CCCSc1n(Cc2ccc3ccccc3c2)c(-c2ccccc2)c(-c2ccccc2)[n+]1Cc1ccc2ccccc2c1)(c1ccccc1)(c1ccccc1)c1ccccc1,14.8% (inactive)
18,Cn1cc(-c2nnc(N)nc2-c2cn(C)c3ccc(F)cc23)c2cc(F)ccc21,106% (inactive)
19,N/C(=N\OC(=O)CSc1nc2ccccc2s1)c1ccc(Cl)cc1,99.4% (inactive)
